Assay outcomes from PubChem.
TDP-43 yeast inh: qHTS of TDP-43 Inhibitors | TDP-43 expressing yeast growth rescue, BacTiter-Glo, 24 h | Potency, µM (doses to about 46.1 µM), without a hit: at the highest dose growth rescue (activation), actives largely listed as activators | 1.8% of 410,000 active; also: % of control where 0% means no effect; nearly all actives have a fitted effect of over 50% in size
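Luminescence from BacTiter-Glo reports growth of TDP-43-expressing yeast after 24 hr at 30 deg C with compound. Cells were raffinose-pregrown to mid-log, then seeded in galactose medium at OD600=0.02.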
Mm-Cpn inhibitor: Inhibitors of TCP-1 ring complex (TRiC) of Methanococcus maripaludis (MmCpn): qHTS; Chaperonin Mm-Cpn (Methanococcus maripaludis); purified Mm-Cpn ATPase, ADP Transcreener TR-FRET; Potency, µM (top dose mostly 76.9 µM), for the others: top-dose activity, negative = inhibition, most hits filed as inhibitors; 0.031% of 330,000 active; also: % is scaled to controls: 0 for no effect and ±100 for the full control effect; nearly all actives have a fitted effect of over 80% in size
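Measured: ADP formation by purified Mm-CPN. Conditions: 25 nM protein, 10 uM ATP, Tris pH 7.4 with Mg2+, K+ and DTT, 37°C for 30 min. Detection: Transcreener HTRF after 30 min at room temperature.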
Abeta yeast res: qHTS for compounds that reverse cellular toxicity of Amyloid beta (A-beta) peptide in yeast: Primary Screen | 0.063% of 410,000 active | Potency, µM (doses to about 46.1 µM), usual class: activators | yeast expressing A-beta42, growth rescue, OD600, 48 h; response scale: 0% DMSO, 100% iron-clioquinol control; also: nearly all actives have a fitted effect of over 55% in size
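Growth rescue measured by 600 nm absorbance after 48 h yeast culture at 30 C with compound. Values normalized between DMSO and an equimolar ferric chloride plus clioquinol control.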
aSyn rescue: qHTS of alpha-syn Inhibitors | 0.14% of 370,000 active | Yeast expressing alpha-synuclein, growth rescue, BacTiter-Glo, 24 h | Potency, µM (highest dose often 46.1 µM), for the others: at the highest dose growth rescue (activation), actives largely listed as activators | AID 652106, 2013; also: % of control where 0% means no effect; nearly all actives have a fitted effect of over 65% in size
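Galactose-induced alpha-syn yeast (OD600=0.02, raffinose-pregrown) + pinned cpd, 24 hr, 30 deg C; growth by BacTiter-Glo luminescence. Growth restoration scores as activation.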
FUS yeast rescue: qHTS for Suppressors of FUS Proteinopathy: Primary screen using FUS-linked yeast assay | S. cerevisiae FUS-expressing, growth rescue, OD600, 24 h | Potency, µM (doses to about 76.6 µM), usual class: activators | 0.24% of 390,000 active;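 also: plate controls were DMSO vehicle for no effect and reference control for full effect; nearly all actives have a fitted effect of over 55% in size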
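Compound concentration series was pinned onto galactose-induced FUS-expressing yeast seeded at OD 0.005. Plates sat 24hr at 30C; absorbance at 600 nm gave growth. DMSO served as background control.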
ClpP mod: qHTS Assay for Activators of ClpP; ATP-dependent Clp protease proteolytic subunit (Bacillus subtilis (strain 168)), P80244; purified B. subtilis ClpP, FRET peptide cleavage, 20 min; Potency, µM (doses to about 57.5 µM), without a hit: at the highest dose activity change, negative = active; 1.9% of 340,000 active; AID 651965, 2013; active = well fitted falling curve with a large enough effect; inconclusive = small, poorly fitted or top-dose-only effect; inactive = no such curve, though single readings can be large or run the other way; also: the source files actives as falling curves though it sought activators and does not explain the sign; nearly all actives have a fitted effect of over 65% in size
Target sequence (P80244 whole entry, looked up): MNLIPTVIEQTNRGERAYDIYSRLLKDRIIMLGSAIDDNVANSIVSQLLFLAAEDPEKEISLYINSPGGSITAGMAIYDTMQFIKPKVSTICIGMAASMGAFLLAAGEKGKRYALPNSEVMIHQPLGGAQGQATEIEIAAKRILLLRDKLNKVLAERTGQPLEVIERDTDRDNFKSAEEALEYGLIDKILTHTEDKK
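Buffer: 100 mM Tris/HCl pH8, 100 mM KCl, 0.05% low protease BSA, 2.5% glycerol, 0.01% Tween-20. ClpP 10 microg/mL final; 20 min RT; delta FRET normalized to ADEP and DMSO controls.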
An asterisk follows results filed as active; i = inactive; ? = inconclusive; . = no result shown; ! = a repeat was not active; [ ] = dose if it differs, or a comment. In the library only some 3.6% were active in any assay of this set; here they are far more common. Unless noted, calls follow the shape of the dose curve; as a rule, active = well fitted curve in the direction sought with a large enough effect; inconclusive = small, poorly fitted or top-dose-only effect, or another doubt; inactive = no such curve, though single readings can be large; an effect the other way counts as inactive or inconclusive. Potency is read from the fitted curve at half-maximal effect.

SMILES	TDP-43 yeast inh	Mm-Cpn inhibitor	Abeta yeast res	aSyn rescue	FUS yeast rescue	ClpP mod
CN(C)c1ccc(Nc2ncnc3c2c(-c2ccccc2)cn3-c2cccc(Cl)c2)cc1	12.6%[9.22 µM]	.	i	.	i	?
CCC(CC)C(=O)Nc1ccc(OCc2cc(=O)n3c4c(sc3n2)CCCC4)cc1	12.2%	.	i	.	i	-22.0%
Cc1nn(C)cc1C(C)NC(=O)c1cc(COc2c(F)cccc2F)on1 (stereo not given)	1.0%	2.5%	i	6.0%	i	-0.4%
COc1cccc(NC(=S)NC(Cc2ccccc2)c2ccccc2)c1 (stereo not given)	11.2µM*	.	?	27.2%	i	-0.3%
Cc1c2cnn(CC(=O)NC(C)C)c(=O)c2c(C)n1Cc1cccc(Cl)c1	26.4%	.	i	.	i	-16.3%
CCCOC(=O)C1=C(C)NC2=C(C(=O)CC(C)(C)C2)C1c1ccc(N(C)C)cc1 (stereo not given)	-16.3%	-1.9%	i	-2.4%	i	-4.6%
O=C(CCSCc1cnn(-c2ccccc2)c1-n1cccc1)NCc1ccc(Cl)cc1	20µM*	.	?	.	i	-0.2%
CN(C)C(CNC(=O)c1ccco1)c1cccs1 (stereo not given)	2.5%	1.0%	i	2.3%	i	11.2µM*
COc1ccc2c(c1)CCCN2C(=O)C1CCCN(S(=O)(=O)c2ccccc2)C1 (stereo not given)	.	.	.	.	i	.
CN(CC(=O)Nc1ccccc1Br)C(=O)c1ccc(-c2ccc(Cl)cc2)o1	6.7%	0.7%	i	11.8%	.	31.6µM*
COc1cc(/C=C2\C(=O)ON=C2c2ccc(Cl)cc2)ccc1O	?	.	i	3.6%	?	.
CC(C)(C)NC(=O)Nc1ccc2nccnc2c1	8.3%	-24.6%	i	-3.8%	.	20µM*
O=C(c1ccc(COc2ccccc2)o1)N1CCN(S(=O)(=O)c2ccccc2Cl)CC1	15.8µM*	-4.7%	i	0.5%	i	-0.1%
CC(C)c1nc(N2CCCC2)c(C#N)c2c1CCCC2	18.9%	2.4%	i	0.1%	i	28.2µM*
COC(=O)C1=C(C(=O)OC)SC(=C2C(=S)C(C)(C)N(C(=O)C3CC3)c3ccccc32)S1	2.24µM*	0.0%	i	24.6%	i	0.9%
N#Cc1cc(-c2ccccc2)oc1/N=C/c1ccccc1O	2.6%	-1.4%	i	0.8%	i	-11.4%
CSc1cnc2c(=O)n(C)c(=O)[nH]c2n1	-16.5%	-3.1%	i	-0.8%	.	15.8µM*
O=C(CNS(=O)(=O)c1cccc(Cl)c1)Nc1ccc(-c2nc3ccccc3s2)cc1	20.8%	-2.8%	i	-4.5%	.	-2.2%
Brc1cccc[n+]1CCC[n+]1ccccc1Br	.	.	.	0.8%	.	-3.8%
COc1ccc(OC)c(C(c2nnnn2C2CCCC2)N2CCN(c3ccccc3F)CC2)c1 (stereo not given)	31.6µM*	-3.1%	i	7.9%	i	25.1µM*
Cc1ccc(S(=O)(=O)C(CNC(=O)C(=O)NCc2ccc(Cl)cc2)c2cccs2)cc1 (stereo not given)	10.0%	.	i	.	i	-1.8%
COc1ccc(C(CNC(=O)C(C)Oc2ccc(Br)cc2)N2CCOCC2)cc1 (stereo not given)	15.9%	-0.8%	i	3.2%	i	28.2µM*
Cc1cc2nc(N3CCN(C(=O)c4ccco4)CC3)sc2cc1C	11.4%	2.9%	i	1.1%	i	.
Cn1ncc2c(Nc3cc(Cl)cc(Cl)c3)ncnc21	19.8%	0.7%	.	-1.5%	i	-25.7%
CCOC(=O)C1=C(CS(=O)(=O)c2ccc(Br)cc2)NC(=O)NC1c1ccccc1 (stereo not given)	4.8%	.	i	.	i	-4.5%
SMILES	TDP-43 yeast inh	Mm-Cpn inhibitor	Abeta yeast res	aSyn rescue	FUS yeast rescue	ClpP mod
Cc1cc(C)nc(SCc2nnc(SCc3ccccc3Cl)o2)n1	15.8µM*	1.3%	i	17.8%	i	-2.6%
CC1=C/C(=C\c2ccc(N(C)C)cc2)c2ccccc21	.	.	.	?	.	1.6%
Cc1ccccc1CSc1ncc(CO)n1Cc1ccc(F)cc1	0.4%	.	i	16.7%	i	0.5%
COC(=O)c1cccc(NC(=O)Cc2nc(-c3ccccc3)sc2-c2ccc(C)cc2)c1	-7.7%	50.1µM*	i	1.4%	i	-12.5%
Cc1ccc(NC(=O)C2CCN(S(=O)(=O)c3c(C)noc3C)CC2)c(C)c1	14.7%	.	i	.	i	-0.8%
CCc1nn(CCCC(=O)NCc2ccc(OC(C)C)cc2)c(=O)c2cc3occc3n12	7.0%	0.6%	i	-3.4%	31.6µM*!	-7.4%
COc1ccc(-c2cc(C(F)(F)F)n3nc(C(=O)O)nc3n2)cc1	-26.0%	-6.1%	i	4.4%	i	-23.6%
COc1ccccc1NC(=O)CSc1ccc(-c2cccs2)nn1	22.4µM*	-1.3%	i	-18.1%	i	.
O=C(Cn1c(-c2cccs2)cc2cc(F)ccc21)NCCCN1CCN(c2ccc(F)cc2)CC1	16.5%	.	i	.	i	31.6µM*
COc1ccc(N2CCN(S(=O)(=O)CCNC(=O)COc3cccc(OC)c3)CC2)cc1	-13.9%	-3.0%	i	-0.2%	i	-10.2%
Nc1nc2cc(Cl)c(Br)cc2o1	20µM*	.	i	3.2%	.	0.9%
COc1cccc(N2CCN(C(=O)CN3CCSc4ccccc43)CC2)c1	14.1µM*	.	?	2.6%	i	-1.9%
Cc1cc(NC(=O)c2ccccc2-c2ccccc2)ccc1Br	0.0%	-0.6%	12.6µM*	-12.9%	i	1.2%
Cc1ccc2nc(CN3CCN(S(=O)(=O)c4ccc(C(C)C)cc4)CC3)oc2c1	25.4%	.	i	.	?	0.0%
CCOC(=O)Nc1cccc(C(=O)O)c1	-6.3%	-1.0%	i	0.3%	i	0.9%
Cc1nc(SCC(=O)Nc2ccc3c(c2)OCCO3)nc(C)c1C	-8.0%	-5.0%	i	16.3%	?	20µM*
Cc1ccc(Cn2cc(S(=O)(=O)c3ccc(C)cc3)c(=O)c3cc(F)c(N4CCCC4)cc32)cc1	16.6%	.	i	.	i	?
CN(C)c1ccc(C(CNC(=O)c2ccccc2)c2c[nH]c3ccccc23)cc1 (stereo not given)	3.4%	-2.2%	i	-1.1%	11.2µM*	-0.5%
c1ccc(Cc2nn3c(Cn4nnc5ccccc54)nnc3s2)cc1	-5.2%	0.7%	i	-19.1%	i	1.1%
O=C(NCC1CCCO1)c1ccccc1NS(=O)(=O)c1cc([N+](=O)[O-])ccc1Cl (stereo not given)	-18.3%	-0.8%	i	22.4µM*	.	1.3%
